Results taken from PubChem BioAssay AID1159580 (chemical genetic matrix, 2015).
Hit rate of the full screen: of about 5,500 compounds, about 2,000 (36%) were called active. Inconclusive results (about 18%) are left out. No stated cut-off is given here; in the data, active means normalized growth mostly below about 0.91 (no sharp cut-off); inconclusive means no clear call, values can overlap the other calls; inactive means mostly above about 0.92. This is one part of the list.

Assay: chemical genetic growth profiling, strain panel (AID 1159580);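 further: tested at 20 µM; growth read once vehicle control cultures reached saturation at 30 °C; 1 = growth at the plate median or of vehicle wells; lower values mean less growth of the strain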
Settings: S. cerevisiae deletion strains, growth OD
[1] = locus YDL101C, strain DUN1, active compounds read low
[2] = locus YHR030C, strain SLT2, active compounds read low

Measured: normalized growth

O=C(Nc1ccc(Cl)cc1)SCc1c(Cl)cccc1Cl
active: locus YFR019W, strain FAB1, active compounds read low 0.747 | [2] 0.793 | locus YLR113W, strain HOG1, active compounds read low 0.728 | locus YPL256C, strain CLN2, active compounds read low 0.811
inactive: locus YAR019C, strain CDC15, active compounds read low 0.985 | locus YBL105C, strain PKC1, active compounds read low 0.976 | locus YBR135W, strain CKS1, active compounds read low 0.984 | locus YBR136W, strain MEC1, active compounds read low 0.967 | locus YBR160W, strain CDC28, active compounds read low 0.988 | locus YDL017W, strain CDC7, active compounds read low 0.976 | locus YDL028C, strain MPS1, active compounds read low 0.987 | [1] 0.974 | locus YDL108W, strain KIN28, active compounds read low 0.959 | locus YDL132W, strain cdc53, active compounds read low 0.999 | locus YDL214C, strain PRR2, active compounds read low 0.786 | locus YDR052C, strain DBF4, active compounds read low 0.974 | locus YDR054C, strain cdc34, active compounds read low 0.953 | locus YDR226W, strain ADK1, active compounds read low 0.969 | locus YDR477W, strain SNF1, active compounds read low 0.83 | locus YER123W, strain YCK3, active compounds read low 0.659 | locus YER133W, strain GLC7, active compounds read low 0.834 | locus YFL009W, strain cdc4, active compounds read low 1 | locus YFL029C, strain CAK1, active compounds read low 0.975 | locus YFR003C, strain YPI1, active compounds read low 0.972 | locus YFR028C, strain CDC14, active compounds read low 0.988 | locus YGR040W, strain KSS1, active compounds read low 0.808 | locus YGR052W, strain FMP48, active compounds read low 0.765 | locus YGR092W, strain DBF2, active compounds read low 0.763 | locus YHR079C, strain IRE1, active compounds read low 0.748 | locus YHR082C, strain KSP1, active compounds read low 0.787 | locus YHR205W, strain SCH9, active compounds read low 0.919 | locus YIL147C, strain SLN1, active compounds read low 0.973 | locus YJL095W, strain BCK1, active compounds read low 0.745 | locus YJL128C, strain PBS2, active compounds read low 0.92 | locus YJL157C, strain FAR1, active compounds read low 0.76 | locus YJR016C, strain ILV3, active compounds read low 0.995 | locus YJR066W, strain TOR1 (second series), active compounds read low 0.746 | locus YJR066W, strain TOR1, active compounds read low 0.788 | locus YKL048C, strain ELM1, active compounds read low 0.891 | locus YKL067W, strain YNK1, active compounds read low 0.8 | locus YKL101W, strain HSL1, active compounds read low 0.83 | locus YKL193C, strain SDS22, active compounds read low 0.973 | locus YKL203C, strain TOR2, active compounds read low 0.891 | locus YLR133W, strain CKI1, active compounds read low 0.816 | locus YLR403W, strain SFP1, active compounds read low 0.897 | locus YML070W, strain DAK1, active compounds read low 0.783 | locus YMR001C, strain CDC5, active compounds read low 0.971 | locus YMR205C, strain PFK2 (second series), active compounds read low 0.836 | locus YMR277W, strain FCP1, active compounds read low 0.975 | locus YNL006W, strain LST8, active compounds read low 0.989 | locus YNL020C, strain ARK1, active compounds read low 0.771 | locus YNL161W, strain CBK1, active compounds read low 0.974 | locus YNL183C, strain NPR1, active compounds read low 0.821 | locus YNL207W, strain RIO2, active compounds read low 0.955 | locus YNL222W, strain SSU72, active compounds read low 0.979 | locus YNL307C, strain MCK1 (second series), active compounds read low 0.721 | locus YOL078W, strain AVO1, active compounds read low 0.977 | locus YOL136C, strain PFK27, active compounds read low 0.761 | locus YOR061W, strain CKA2, active compounds read low 0.756 | locus YOR119C, strain RIO1, active compounds read low 0.905 | locus YOR231W, strain MKK1, active compounds read low 0.831 | locus YOR329C, strain SCD5, active compounds read low 0.979 | locus YPL031C, strain PHO85, active compounds read low 0.778 | locus YPL153C, strain RAD53, active compounds read low 0.798 | locus YPL204W, strain HRR25, active compounds read low 0.813 | locus YPL209C, strain IPL1, active compounds read low 0.972 | locus YPR025C, strain CCL1, active compounds read low 0.988 | locus YPR106W, strain ISR1, active compounds read low 0.963 | locus YPR111W, strain DBF20, active compounds read low 0.961 | strain NNK1, active compounds read low 0.954 | strain TSCII, active compounds read low 0.978

N#C/C(NCc1cccs1)=C(\C#N)NCc1c(F)cccc1Cl
inactive: locus YAL013W, strain DEP1, active compounds read low 0.958 | locus YBR229C, strain ROT2, active compounds read low 0.977 | locus YCL061C, strain MRC1, active compounds read low 0.97 | [1] 0.979 | locus YDR150W, strain NUM1, active compounds read low 0.899 | locus YEL061C, strain CIN8, active compounds read low 0.998 | locus YGR078C, strain PAC10, active compounds read low 0.973 | [2] 0.919 | locus YHR087W, strain rtc3, active compounds read low 0.991 | locus YJL187C, strain SWE1, active compounds read low 1 | locus YJR043C, strain POL32, active compounds read low 0.988 | locus YJR075W, strain HOC1, active compounds read low 0.97 | locus YLR039C, strain RIC1, active compounds read low 0.939 | locus YLR058C, strain SHM2 (second series), active compounds read low 0.972 | locus YLR085C, strain ARP6, active compounds read low 0.957 | locus YLR262C, strain YPT6, active compounds read low 0.969 | locus YML094W, strain GIM5, active compounds read low 0.964 | locus YMR219W, strain ESC1, active compounds read low 0.986 | locus YMR263W, strain SAP30, active compounds read low 0.947 | locus YMR307W, strain GAS1, active compounds read low 0.919 | locus YNL153C, strain GIM3, active compounds read low 0.993 | locus YNL298W, strain CLA4 (second series), active compounds read low 0.959 | locus YNL322C, strain KRE1, active compounds read low 0.969 | locus YNR030W, strain Alg12, active compounds read low 0.964 | locus YOL006C, strain TOP1, active compounds read low 1.01 | locus YPL241C, strain CIN2, active compounds read low 0.973 | locus YPR135W, strain CTF4, active compounds read low 0.962
